In ChEMBL document CHEMBL1201862, “PubChem BioAssay data set” (2004):
The campaign covered roughly 390,000 compounds. About 1,400 (0.36%) were called active. Roughly 2% stayed inconclusive and do not appear here. The rule behind the calls is not given here. Only a selection was taken, and actives are over-represented in it overall.

Target: Flap endonuclease 1 (Homo sapiens) (UniProt P39748)
Assay: qHTS Assay for the Inhibitors of Human Flap endonuclease 1 (FEN1). [Related pubchem assays (depositor defined):AID488813]
Assay type: functional

Chain of Flap endonuclease 1 (Homo sapiens) (P39748 whole entry): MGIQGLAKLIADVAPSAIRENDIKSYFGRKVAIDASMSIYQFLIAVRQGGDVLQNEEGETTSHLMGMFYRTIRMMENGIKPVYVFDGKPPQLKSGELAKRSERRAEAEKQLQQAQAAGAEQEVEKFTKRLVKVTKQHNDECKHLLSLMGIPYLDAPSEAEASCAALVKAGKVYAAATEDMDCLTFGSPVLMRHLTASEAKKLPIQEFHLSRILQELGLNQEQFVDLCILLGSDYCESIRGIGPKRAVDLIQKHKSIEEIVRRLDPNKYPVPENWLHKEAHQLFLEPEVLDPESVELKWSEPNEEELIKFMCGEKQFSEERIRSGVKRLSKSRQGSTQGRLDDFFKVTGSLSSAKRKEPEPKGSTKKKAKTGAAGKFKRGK

Structure (SMILES)	Potency
C=CCN1C2CCCC1CC(N=C(S)Nc1cccc(OC)c1)C2 (stereo not drawn)	inactive
CC(N)(Cc1ccc(O)c(O)c1)C(=O)O (stereo not drawn)	2380 nM (active)
Cc1ccc(C)c(NC(=O)CN(C)C(=O)C2COc3ccccc3O2)c1 (stereo not drawn)	inactive
ICCCCN1C=S(CI)c2ccccc21 (stereo not drawn)	50100 nM (active)
Nc1nc2ccc(OC(F)(F)F)cc2s1	inactive
NCC(O)c1ccc(O)c(O)c1 (stereo not drawn)	2990 nM (active)
CCOC(=O)CN1C(=O)N[C@@H](c2cccc(C(F)(F)F)c2)C(C(=O)OC)=C1C	inactive
CC(=O)c1ccc(NC(=O)NNS(=O)(=O)c2ccc([N+](=O)[O-])cc2)cc1	inactive
